Sampled rows, rich in hits. Any-hit rate of the full collection: about 9.6%.
PLAP act = PLAP enzyme activators, biochemical, luminescence, HTS | Alkaline phosphatase, placental type (Homo sapiens), P05187 | purified PLAP enzyme, luminescent substrate read-out; hits give high values | activation fold at 20 µM | hit rate 1.2% among 96,000 | AID 696, 2007; in the data active = activation fold above about 2
PostGolgi yeast = phenotypic screen on post-Golgi transport, primary screen | post-Golgi transport phenotypic cell assay | inhibition, % at 10 µM | hit rate 0.9% among 98,000 | AID 739, 2007;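 note: yeast cells grown in 1536-well plates; yeast grown about 18 h at 30C before absorbance read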
PostGolgi ctrl = growth inhibition of yeast control strain, primary screen, counter-screen for post-Golgi transport modulator project. efflux-deficient yeast background strain, growth absorbance A615, 16 h. AID 738, 2007. hit rate 5% among 98,000. inhibition, % at 10 µM
Cav3 T inh = Cav3.2 calcium influx blockers – cell-based, Fluo-4 calcium fluorescence, FDSS, MLSMR library, primary screen | hit rate 4% among 100,000 | B-score at 10 µM | Cav3.2-expressing cells; hits give low values;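 active = single-dose well whose peak fluorescence ratio is a statistical outlier from its plate by either plate-standardised score or position-corrected B-score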
hDAT+cocaine = changed hDAT dopamine uptake under cocaine IC80, either direction, primary screen, cocaine antagonist project, cell-based, LLC-PK1 hDAT, [14C]-dopamine uptake, MLSMR. Sodium-dependent dopamine transporter (Homo sapiens), Q01959. LLC-PK1 hDAT cells, [14C]-dopamine uptake with cocaine IC80; actives deviate in either direction. B-score at 10 µM. hit rate 1.3% among 110,000;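 active = Z score or B-score, a plate-position-corrected score, falls beyond the plate's 99.7% confidence bounds, in either direction; inactive = both scores lie inside the 99.7% bounds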;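 note: scored against the spread of the other compound wells on the same plate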
Target sequence (Q01959 whole entry, looked up): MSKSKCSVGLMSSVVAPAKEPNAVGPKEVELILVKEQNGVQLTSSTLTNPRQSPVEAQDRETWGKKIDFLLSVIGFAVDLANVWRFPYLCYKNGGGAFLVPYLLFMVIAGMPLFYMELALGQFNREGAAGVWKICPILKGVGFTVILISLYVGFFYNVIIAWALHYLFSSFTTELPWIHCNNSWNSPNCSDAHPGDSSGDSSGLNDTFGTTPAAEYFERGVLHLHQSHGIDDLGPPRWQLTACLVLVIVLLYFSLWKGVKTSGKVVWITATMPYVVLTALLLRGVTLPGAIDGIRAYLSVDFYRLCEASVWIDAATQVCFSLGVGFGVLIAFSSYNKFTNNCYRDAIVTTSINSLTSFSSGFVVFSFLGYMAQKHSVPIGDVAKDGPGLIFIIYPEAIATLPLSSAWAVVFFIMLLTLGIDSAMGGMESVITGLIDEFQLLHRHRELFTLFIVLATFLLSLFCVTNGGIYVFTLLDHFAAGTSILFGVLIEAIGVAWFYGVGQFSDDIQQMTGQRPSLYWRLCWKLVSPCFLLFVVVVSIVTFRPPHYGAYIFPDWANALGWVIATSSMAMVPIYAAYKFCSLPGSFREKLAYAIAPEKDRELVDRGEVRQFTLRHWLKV
* marks the source's active call; other numbers are inactive results; · = not tested or not shown. Cut-off read from the data, not from the text of the source, unless noted: active = inhibition above about 30%; inactive = the rest.

SMILES	PLAP act	PostGolgi yeast	PostGolgi ctrl	Cav3 T inh	hDAT+cocaine
COc1ccc(N(C(=O)Cn2nnc(-c3ccc(Cl)cc3)n2)C(C(=O)NCC2CCCO2)c2ccc(C)cc2)cc1 (stereo not given)	0.9	21.0	-1.7	0.0244	0.727
CC(=O)Nc1ccc(C(=O)N2CCCC2)cc1	1	6.3	3.9	0.655	-0.247
Cc1cnc(NC(=O)C2COc3ccccc3O2)s1 (stereo not given)	1	9.8	3.5	-0.685	-1.05
O=C(COc1ccc(Cl)cc1Cl)NCCCN1CCOCC1	1.2	64.9*	18.1	0.518	-0.651
COc1ccc(CNC(=O)C2CC(=O)N(c3ccc(OCC(=O)N4C(C)CCCC4C)cc3)C2)cc1 (stereo not given)	1.4	0.2	-2.8	0.255	-0.414
C=C1CCC(C)C(C)(CCC2=CCOC2=O)C/C=C\C=C/1C(=O)O (stereo not given)	·	·	·	-3.88*	0.953
CN=C(c1ccco1)n1c(=S)nc(-c2ccco2)n(C)c1=S	2.7*	0.5	10.8	0.0475	-0.107
O=C(CCCc1c[nH]c2ccccc12)N1CCN(c2ccc(N3CCOCC3)nn2)CC1	1.7	-5.5	1.6	·	2.51*
Cc1ccc(C(=O)N/N=C/c2cc(C)n(-c3ccc(Br)cc3)c2C)cc1[N+](=O)[O-]	1	4.5	13.5	0.0321	-0.0465
CN(C)CCNC(=S)Nc1ccc(Cl)cc1	0.9	1.7	4.7	1.43	-0.683
COc1ccc(NC(=O)C23CC4CC(C2)CC(n2cnc(Br)n2)(C4)C3)c(OC)c1	1.6	-4.3	8.6	3.36*	-0.402
O=C(O)CCC(=O)N1CCN(c2nc(-c3ccccc3Cl)c3cc(Br)ccc3n2)CC1	1.5	16.8	7.8	1.21	2.98*
CCCCNS(=O)(=O)c1ccc(NS(=O)(=O)c2c(C)cc(C)cc2C)cc1	1.7	-13.7	6.3	-2.55	0.606
CCCCc1ccc(NS(=O)(=O)c2cccs2)cc1	1.2	-4.5	37.3*	-5*	1.73
Cc1ccc(CS(=O)(=O)CCC(=O)NCCN2CCCC2)cc1	1.1	2.8	0.6	·	-0.249
Cc1ccc2cc(/C=C3\N=C(c4ccccc4)OC3=O)c(N3CCOCC3)nc2c1	1.4	-6.5	-0.3	-6.55*	0.601
COc1cccc(C(C)NC(=O)Nc2cccc(C(F)(F)F)c2)c1 (stereo not given)	0.8	4.6	11.1	-8.29*	-2.3
CCOC(=O)N/C(N)=N/c1nc2ccccc2s1	1.6	-26.2	32.7*	0.16	0.0303
C=CCN(C(=O)CNC(=O)c1ccco1)C(C(=O)NC1CCCCC1)c1ccc(OC)cc1OC (stereo not given)	1.8	21.1	-0.8	0.414	-0.478
COc1cc2c(C(=O)N3CCN(c4ccccc4C)CC3)c(C)oc2cc1Br	1.4	-3.1	57.4*	-1.46	1.3
CC(C)(C)[C@H]1C=C(C(=O)NC2CC2)O[C@@H](OCCCCO)C1	·	·	·	0.26	-0.148
O=C(COc1ccc(Cl)cc1Cl)NCCC1=CCCCC1	0.9	-18.4	48.3*	-0.398	0.915
CCN(CC)C(=O)Cn1nc(C)c2ccccc2c1=O	0.9	22.5	-9.1	1.23	-0.285
O=C1c2ccccc2C(Nc2ccc3c(c2)OCCO3)N1Cc1ccccc1 (stereo not given)	1.3	-14.3	12.1	-6.19*	-0.388
O=C(Nc1nnc(-c2ccccc2Cl)o1)c1cccnc1	1.1	-5.7	-8.8	0.451	-0.0131
SMILES	PLAP act	PostGolgi yeast	PostGolgi ctrl	Cav3 T inh	hDAT+cocaine
CC1(C)CC(=O)C=C(c2ccc3[nH]ccc3c2)C1	·	·	·	0.733	0.285
COc1ccc(OC)c(NC(=O)CSc2nnc(-c3ccco3)n2-c2ccccc2)c1	0.8	-0.5	12.8	-0.0214	-0.33
CC(=O)Oc1ccc(-c2cc3c(OC(C)=O)cc(OC(C)=O)cc3oc2=O)cc1	·	·	·	-2.03	0.054
Cc1cc(OCC(=O)N2CCc3ccccc3C2)c2c(-c3ccccc3)cc(=O)oc2c1	1.7	4.8	50.6*	-3.06	0.389
O/N=C/c1ccccc1OCc1ccc(Cl)cc1	0.6	7.0	77.0*	-2.22	0.195
CCOC(=O)N1CCN(c2cc(=O)n(-c3cccc(Br)c3)c(=O)[nH]2)CC1	0.9	-2.8	11.7	0.318	-0.561
Cn1c(=O)c(NCCO)c2c3c(cccc31)C(=O)c1ccccc1-2	0.9	7.3	6.3	-8.98*	0.229
O=[N+]([O-])c1ccccc1CNC(Cc1ccccc1)c1ccccc1 (stereo not given)	0.7	-1.7	19.8	-1.04	0.315
CC(C)COc1ccc(CSCCNC(=S)Nc2ccccc2)cc1	1	-4.6	19.1	-4.1*	0.899
CC(=O)CSc1ncnc2nc[nH]c12	1.1	-3.7	-6.5	-0.213	1.49
C[C@@H](O)[C@H]1C(=O)N2C(C(=O)O)=C(S[C@@H]3CN[C@H](C(=O)N(C)C)C3)[C@H](C)[C@H]12	·	·	·	0.205	0.109
CC(C)Cn1c(N)c(C(=O)COC(=O)c2cc(-c3ccco3)nc3ccccc23)c(=O)n(C)c1=O	1.5	-8.2	-0.5	·	·
C/C(=C\C(=O)O)C12CC3CC(CC(C3)C1)C2	1.3	-1.5	6.0	1.36	-0.12
C=C1C(C(=O)N2CCOCC2)C1C(=O)N1CCOCC1 (stereo not given)	1.6	2.0	9.4	1.73	-0.754
CCCCSC1=C(C#N)C(c2ccccc2C)CC(=O)N1 (stereo not given)	0.8	11.4	33.4*	0.798	-1.2
CC1CCCCC1NC(=O)CSc1nnnn1-c1ccccc1 (stereo not given)	1.1	37.9*	-2.1	-0.407	-0.934
O=C1NC(=S)SC1=C1CCCCCC1	1.3	8.0	64.2*	-2.94	-0.433
O=C(COC(=O)C1(c2ccc(F)cc2)CCCC1)N1CCN(C(=O)c2ccco2)CC1	1.6	15.2	0.6	-5.36*	-1.05
CN1C(=O)C(CC(=O)Nc2ccc(F)cc2)N(CCCc2ccccc2)C1=S (stereo not given)	0.9	0.2	-1.6	-5.18*	0.0154
O=C(Nc1ccc2nsnc2c1)c1cccs1	0.9	-3.1	40.0*	-0.97	-0.111
Cc1ccc(-n2c(SCC(=O)Nc3cc(C)on3)nc3c([nH]c4ccccc43)c2=O)cc1	0.9	-9.7	-0.7	·	·
COC(=O)C1=C(C)NC(C)=C(C(=O)OCCN(C)Cc2ccccc2)C1c1cccc([N+](=O)[O-])c1 (stereo not given)	·	·	·	-4.09*	2.1
COC(=O)CN1C(=O)S/C(=C/c2ccc(N3CCCCC3)o2)C1=O	1.3	-5.9	-0.6	-7.93*	-0.193
CCOc1ccccc1C1C(C(=O)Nc2ccccc2OC)=C(C)Nc2nnnn21 (stereo not given)	0.9	1.6	11.0	0.917	-0.421
COc1ccc(C)cc1NC(=O)CN1CCN(S(=O)(=O)c2ccc(Cl)cc2)CC1	0.9	15.7	49.8*	0.215	0.0391
N#C/C(=C/c1ccc(N2CCCCCC2)o1)c1ccc(F)cc1	·	30.2*	5.0	-6.09*	0.571

Source: PubChem (several laboratories)
